This passage reports max response, outcome and Potency results from PubChem BioAssay (NCATS).

Assay [1] deals with NIH3T3. Kind of assay: Cytotoxic Profiling of Annotated Libraries Using Quantitative High-Throughput Screening (AID 1296008). Further: nearly all actives have a fitted effect of over 60% in size. The note with it: Five cell lines viability, CellTiter-Glo ATP luminescence, 48-72 h; max response: hits give low values. A digest of the protocol: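 Compounds were pin-transferred onto cells and incubated 48 or 72 hr at 37 degree Celsius, 95% humidity. CellTiter-Glo was added, plates sat 10 min at room temperature, then ATP-coupled luminescence was imaged as the viability read-out.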

In a further assay the test system is HACAT. Kind of assay: qHTS assay to identify novel small-molecules to repurpose for Merkel cell carcinoma treatment (AID 1296009). Further: nearly all actives have a fitted effect of over 60% in size. Further: potency means the concentration at half of the fitted maximal effect. The settings on record: MCC and control cell lines, CellTiter-Glo viability, 72 h; at 44.8 µM (top of the series) unless noted. A digest of the protocol: (§1)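 qHTS format: cells treated with library compounds in DMSO across 8 (NPC) or 11 (MIPE) concentrations. Readout after 72 hr at 37 degree celsius was CellTiter-Glo luminescence.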

The test system of assay [2] is HEK293T. Described as above. The settings on record: MCC and control cell lines, CellTiter-Glo viability, 72 h; at 44.8 µM (top of the series). An outline of the steps: as §1
A general note: Cellular ATP, detected with luciferase, serves as a proxy for viable cell number.

For a further assay, the system named is MCC-13. The assay is described as above. The settings on record: MCC and control cell lines, CellTiter-Glo viability, 72 h; series mostly up to 46 µM. A digest of the protocol: as §1
A further assay concerns MCC-26. The description is as above. The settings on record: MCC and control cell lines, CellTiter-Glo viability, 72 h; series mostly up to 46 µM. A digest of the protocol: as §1
The subject of the next assay is MKL-1. Described as above. The note with it: MCC and control cell lines, CellTiter-Glo viability, 72 h; series mostly up to 46 µM. A digest of the protocol: as §1
Another assay deals with MKL-2. The assay is described as above. The settings on record: MCC and control cell lines, CellTiter-Glo viability, 72 h; series mostly up to 46 µM. An outline of the steps:
as §1

The subject of assay [3] is NIH3T3. The assay is described as above. The note with it: MCC and control cell lines, CellTiter-Glo viability, 72 h; at 44.8 µM (top of the series) unless noted. A digest of the protocol:
as §1

A further assay concerns UISO. Described as above. The settings on record: MCC and control cell lines, CellTiter-Glo viability, 72 h; series mostly up to 46 µM. An outline of the steps: as §1
A further assay relates to WaGa. The assay is described as above. The note with it: MCC and control cell lines, CellTiter-Glo viability, 72 h; series mostly up to 46 µM. A digest of the protocol: as §1
The next assay relates to C33A. In words: Primary qHTS to identify gynecologic anti-cancer compounds using libraries of approved drugs and bioactive compounds (AID 1345084). Further: nearly all actives have a fitted effect of over 55% in size. The settings on record: Gynecologic cancer cell panel viability, ATPlite luminescence, 48 h; series mostly up to 57.5 µM. A digest of the protocol:
(§2)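 Cells, 1,000 per well, were allowed to settle for 16 h at 37 C before compound addition. Five concentrations were tested for 48 h, and viability was read by ATPlite luminescence after 15 min at room temperature.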
In general terms: qHTS replaces the single test concentration by a dilution series.

A further assay concerns CAOV3. The assay is described as above. The settings on record: Gynecologic cancer cell panel viability, ATPlite luminescence, 48 h; series mostly up to 57.5 µM. A digest of the protocol:
as §2

The subject of the next assay is CASKI. The assay is described as above. The settings on record: Gynecologic cancer cell panel viability, ATPlite luminescence, 48 h; series mostly up to 57.5 µM. A digest of the protocol: as §2
For another assay, the system named is Es-2. The assay is described as above. The note with it: Gynecologic cancer cell panel viability, ATPlite luminescence, 48 h; series mostly up to 57.5 µM. An outline of the steps: as §2
The next assay deals with HeLa. Described as above. The settings on record: Gynecologic cancer cell panel viability, ATPlite luminescence, 48 h; series mostly up to 57.5 µM. A digest of the protocol: as §2
The subject of assay [4] is Hek293T. The assay is described as above. The note with it: Gynecologic cancer cell panel viability, ATPlite luminescence, 48 h, control line for the selectivity index; series mostly up to 57.5 µM. A digest of the protocol:
as §2

The test system of the next assay is JEG-3. The assay is described as above. The settings on record: Gynecologic cancer cell panel viability, ATPlite luminescence, 48 h; series mostly up to 57.5 µM. A digest of the protocol:
as §2

For a further assay, the system named is OV90. Described as above. The settings on record: Gynecologic cancer cell panel viability, ATPlite luminescence, 48 h; series mostly up to 57.5 µM. An outline of the steps:
as §2

The next assay deals with PA-1. Described as above. The note with it: Gynecologic cancer cell panel viability, ATPlite luminescence, 48 h; series mostly up to 57.5 µM. An outline of the steps: as §2
The test system of another assay is SKOV3. Described as above. The settings on record: Gynecologic cancer cell panel viability, ATPlite luminescence, 48 h; series mostly up to 57.5 µM. A digest of the protocol:
as §2

Records with an inconclusive call do not appear. A number with no mark means an inactive call. Active and inactive are the calls of the source. The call rests on the fitted dose curve; in most records, active means well fitted curve in the direction sought with a large enough effect; inconclusive means small, poorly fitted or top-dose-only effect, or another doubt; inactive means no such curve, though single readings can be large; an effect the other way counts as inactive or inconclusive.
On the % scale 0 is the no-effect control and ±100 the full control effect.

Turning to `O=C1CCC(N2C(=O)c3ccccc3C2=O)C(=O)N1` (stereo unspecified), the max response with NIH3T3 [1] is -0.804%. The compound was called inactive with NIH3T3 [1], in the assay with HACAT, in the assay on HEK293T [2] and with NIH3T3 [3]. The Potency result in the assay with MCC-13, in the assay on MCC-26, with MKL-1, in the assay with MKL-2, in the assay with UISO and in the assay on WaGa was “inactive” each time. The Potency entry with C33A, in the assay with CAOV3, in the assay on CASKI, in the assay on Es-2, with HeLa and with Hek293T [4] was “inactive” throughout. Also, the Potency result with JEG-3, in the assay with OV90, in the assay with PA-1 and in the assay with SKOV3 was “inactive” throughout.

Regarding `CCCCNc1cc(C(=O)O)cc(S(N)(=O)=O)c1Oc1ccccc1`, the max response with NIH3T3 [1] is 1.18%. Besides, the compound was called inactive in the assay with NIH3T3 [1], in the assay on HACAT, with HEK293T [2] and with NIH3T3 [3]. In addition, the Potency result in the assay on MCC-13, in the assay on MCC-26, in the assay on MKL-1, in the assay on MKL-2, in the assay with UISO and with WaGa was “inactive” in each case. In addition, the Potency entry in the assay with C33A, in the assay on CASKI, in the assay on Es-2, in the assay with HeLa, in the assay on JEG-3 and in the assay with OV90 was “inactive” each time. The Potency result in the assay on PA-1 and with SKOV3 was “inactive” each time.

As for `O=C(Nc1ccc(F)c(C(F)(F)F)c1)Nc1nnc(-c2ccncc2)s1`, in the assay with NIH3T3 [1], the max response is -1.83%. Further, the compound was called inactive in the assay with NIH3T3 [1], in the assay on HACAT and with NIH3T3 [3]. For the same compound, the Potency result in the assay on MCC-13, with MCC-26, in the assay with MKL-1, in the assay on MKL-2, with UISO and in the assay on WaGa was “inactive” each time. Further, the Potency result with C33A, in the assay on CAOV3, in the assay with CASKI, in the assay with Es-2, in the assay on HeLa and in the assay with Hek293T [4] was “inactive” in each case. Besides, the Potency result in the assay on JEG-3, in the assay with OV90, with PA-1 and with SKOV3 was “inactive” throughout.

Turning to `COc1cc2c(cc1OC)CN(CCc1ccc(NC(=O)c3cccc4c(=O)c5cccc(OC)c5[nH]c34)cc1)CC2`, the max response in the assay with NIH3T3 [1] is 3.98%. The call in the assay on NIH3T3 [1], with HACAT and with NIH3T3 [3] was inactive. The Potency entry with MCC-13, in the assay on MKL-1, in the assay on C33A, in the assay with CAOV3, in the assay with CASKI and in the assay with Es-2 was “inactive” throughout. Further, the Potency result in the assay with HeLa, in the assay with Hek293T [4], in the assay with JEG-3, in the assay on OV90, in the assay with PA-1 and with SKOV3 was “inactive” in each case. For the same compound, the Potency in the assay on MKL-2 is 16.6 µM (active).

Turning to `CC(C[N+](C)(C)C)OC(N)=O` (stereo unspecified), the compound was called inactive in the assay on NIH3T3 [1], in the assay with HACAT, in the assay on HEK293T [2] and in the assay with NIH3T3 [3]. For the same compound, the Potency entry in the assay with MCC-13, in the assay on MCC-26, with MKL-1, in the assay with MKL-2, in the assay with UISO and in the assay with WaGa was “inactive” each time. For the same compound, the Potency entry with C33A, in the assay with CASKI, with Es-2, in the assay with HeLa, in the assay on Hek293T [4] and in the assay on JEG-3 was “inactive” in each case. Further, the Potency entry with OV90, in the assay with PA-1 and with SKOV3 was “inactive” throughout.

`Cc1cnc(NC(=O)C2=C(O)c3ccccc3S(=O)(=O)N2C)s1`: in the assay with NIH3T3 [1], the max response was -2.32%. The result in the assay with NIH3T3 [1], in the assay with HACAT, with HEK293T [2] and in the assay on NIH3T3 [3] was inactive. Also, the Potency entry in the assay with MCC-13, in the assay on MKL-1, with MKL-2, with UISO, in the assay with WaGa and in the assay with C33A was “inactive” in each case. Besides, the Potency result in the assay on CAOV3, with CASKI, in the assay on Es-2, in the assay on HeLa, in the assay with Hek293T [4] and in the assay with JEG-3 was “inactive” each time. In addition, the Potency entry with OV90, in the assay on PA-1 and with SKOV3 was “inactive” each time.
